Results taken from the supplement of paper PMC10849652.
About 8,800 targets were measured; listed, in parts, are those with a hit and a random draw of the rest. About 0.5% of all pairs of compound and target were hits.

Columns and labels:
Experiment in all cases: log2 fold change, soluble protein after heating vs DMSO (PISA); higher = thermal stabilisation; K562 lysate, 10 uM; active = over 0.2 and 3.5 SD of the protein, either way, in both replicates (recomputed)
vemurafenib = compound: CCCS(=O)(=O)Nc1ccc(F)c(C(=O)c2c[nH]c3ncc(-c4ccc(Cl)cc4)cc23)c1F [vemurafenib]
Procedure, shortened: (§1)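 Pellets of K562 cells were dounce-homogenised in PBS pH 7.4 with 1 mM MgCl2, and the crude extract was held at 1 mg/mL protein for a 30 min treatment with 10 μM compound. Aliquots were heated for 3 min over 48°C-58°C and pooled before NP-40 was added to 0.5% at 4°C. The supernatant from 21,000xg for 90 min was quantified by TMTpro 16plex LC-MS/MS with channel sums equalised. Values are reported from duplicates as log-two fold change in thermal stability relative to solvent controls.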

[1] = compound: CCCS(=O)(=O)Nc1ccc(F)c(C(=O)c2c[nH]c3ncc(Cl)cc23)c1F
Procedure, shortened: as §1

barasertib = compound: CCN(CCCOc1ccc2c(Nc3cc(CC(=O)Nc4cccc(F)c4)[nH]n3)ncnc2c1)CCOP(=O)(O)O [barasertib]
Procedure, shortened: as §1

[2] = compound: CC[C@@H]1C(=O)N(C)c2cnc(Nc3ccc(C(=O)NC4CCN(C)CC4)cc3OC)nc2N1C1CCCC1
Procedure, shortened: as §1

volasertib = compound: CC[C@@H]1C(=O)N(C)c2cnc(Nc3ccc(C(=O)N[C@H]4CC[C@H](N5CCN(CC6CC6)CC5)CC4)cc3OC)nc2N1C(C)C [volasertib]
Procedure, shortened: as §1

[3] = compound: CCn1c(C(=O)N(C2CC2)C2CC2)cc2c3c(ncn3C)c(Nc3cc(C)n(C)n3)nc21
Procedure, shortened: as §1

[4] = compound: CCn1cc(-c2ccnc3[nH]c(-c4cccc(CN(C)C)c4)cc23)c(-c2ccc(NC(=O)N(C)C)cc2)n1
Procedure, shortened: as §1

[5] = compound: CN1CCC(CNc2ccc3ncc(-c4cccc(OC(F)(F)F)c4)n3n2)CC1
Procedure, shortened: as §1

saracatinib = compound: CN1CCN(CCOc2cc(OC3CCOCC3)c3c(Nc4c(Cl)ccc5c4OCO5)ncnc3c2)CC1 [saracatinib]
Procedure, shortened: as §1

sotrastaurin = compound: CN1CCN(c2nc(C3=C(c4c[nH]c5ccccc45)C(=O)NC3=O)c3ccccc3n2)CC1 [sotrastaurin]
Procedure, shortened: as §1

alvocidib = compound: CN1CC[C@H](c2c(O)cc(O)c3c(=O)cc(-c4ccccc4Cl)oc23)[C@H](O)C1 [alvocidib]
Procedure, shortened: as §1

Tubastatin A = compound: CN1CCc2c(c3ccccc3n2Cc2ccc(C(=O)NO)cc2)C1 [Tubastatin A]
Procedure, shortened: as §1

[6] = compound: CNC(=O)C1=CC=CC=C1NC2=NC(=NC=C2Cl)NC3=C(C=C(C=C3)N4CCOCC4)OC
Procedure, shortened: as §1

defactinib = compound: CNC(=O)c1ccc(Nc2ncc(C(F)(F)F)c(NCc3nccnc3N(C)S(C)(=O)=O)n2)cc1 [defactinib]
Procedure, shortened: as §1

[7] = compound: CNc1nc(-c2ccc3c(N)n[nH]c3c2)cc(N2C[C@@H](C(=O)NC3CCCCC3)CC[C@H]2C)n1
Procedure, shortened: as §1

encorafenib = compound: COC(=O)N[C@@H](C)CNc1nccc(-c2cn(C(C)C)nc2-c2cc(Cl)cc(NS(C)(=O)=O)c2F)n1 [encorafenib]
Procedure, shortened: as §1

[8] = compound: COC(=O)[C@H](CCSC)NC(=O)C1=C(C=C(C=C1)NC[C@H](CS)N)C2=CC=CC=C2
Procedure, shortened: as §1

alisertib = compound: COc1cc(Nc2ncc3c(n2)-c2ccc(Cl)cc2C(c2c(F)cccc2OC)=NC3)ccc1C(=O)O [alisertib]
Procedure, shortened: as §1

[9] = compound: COc1cc2nc(-c3cc(F)ccc3O)nc(N[C@@H]3CNC[C@H]3C(C)(C)O)c2cc1OC
Procedure, shortened: as §1

gefitinib = compound: COc1cc2ncnc(Nc3ccc(F)c(Cl)c3)c2cc1OCCCN1CCOCC1 [gefitinib]
Procedure, shortened: as §1

Measured: log2 fold change

WDR41 (UniProt Q9HAD4)
Sequence of UniProt Q9HAD4 (Q9HAD4 whole entry, looked up): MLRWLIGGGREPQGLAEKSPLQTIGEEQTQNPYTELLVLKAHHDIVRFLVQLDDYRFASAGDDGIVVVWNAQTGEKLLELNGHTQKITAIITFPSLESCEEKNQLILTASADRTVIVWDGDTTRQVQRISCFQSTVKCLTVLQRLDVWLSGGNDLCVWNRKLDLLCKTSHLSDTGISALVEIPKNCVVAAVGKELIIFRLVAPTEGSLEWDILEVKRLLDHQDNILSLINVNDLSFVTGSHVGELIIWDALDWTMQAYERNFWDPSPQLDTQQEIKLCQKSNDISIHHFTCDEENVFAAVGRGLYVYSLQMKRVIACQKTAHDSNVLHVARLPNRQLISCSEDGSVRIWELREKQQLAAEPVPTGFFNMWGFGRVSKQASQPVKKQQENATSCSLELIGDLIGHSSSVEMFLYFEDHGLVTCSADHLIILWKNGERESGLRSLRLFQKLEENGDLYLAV
inactive: vemurafenib -0.018 | [1] 0.036 | barasertib -0.07 | [2] 0.089 | volasertib 0.005 | [3] 0.053 | [4] -0.032 | [5] 0.053 | saracatinib 0.017 | sotrastaurin 0.043 | alvocidib -0.061 | Tubastatin A -0.14 | [6] 0.021 | defactinib -0.044 | [7] 0.017 | encorafenib 0.081 | [8] -0.121 | alisertib 0.033 | [9] -0.047 | gefitinib 0.083

WDR6 (UniProt Q9NNW5)
inactive: vemurafenib 0.008 | [1] -0.007 | barasertib 0.013 | [2] -0.006 | volasertib -0.029 | [3] -0.009 | [4] -0.053 | [5] 0.033 | saracatinib 0.01 | sotrastaurin 0.116 | alvocidib -0.009 | Tubastatin A -0.077 | [6] -0.004 | defactinib 0.003 | [7] -0.011 | encorafenib 0.015 | [8] 0.031 | alisertib 0.005 | [9] 0.016 | gefitinib -0.013

VANGL1 (UniProt Q8TAA9)
Sequence of UniProt Q8TAA9 (Q8TAA9 whole entry, looked up): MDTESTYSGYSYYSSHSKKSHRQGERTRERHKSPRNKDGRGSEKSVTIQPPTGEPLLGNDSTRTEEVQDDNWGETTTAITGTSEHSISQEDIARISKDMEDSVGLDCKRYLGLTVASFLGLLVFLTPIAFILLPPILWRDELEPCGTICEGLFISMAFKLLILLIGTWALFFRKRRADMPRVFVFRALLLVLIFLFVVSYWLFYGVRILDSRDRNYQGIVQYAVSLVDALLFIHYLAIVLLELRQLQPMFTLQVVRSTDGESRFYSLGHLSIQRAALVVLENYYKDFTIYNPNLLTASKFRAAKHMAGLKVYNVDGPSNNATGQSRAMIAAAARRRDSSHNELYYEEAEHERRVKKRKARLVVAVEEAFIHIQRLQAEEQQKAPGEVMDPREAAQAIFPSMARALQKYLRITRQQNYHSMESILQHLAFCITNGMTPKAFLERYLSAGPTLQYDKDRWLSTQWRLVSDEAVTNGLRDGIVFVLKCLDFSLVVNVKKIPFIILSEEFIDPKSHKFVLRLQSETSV
inactive: vemurafenib -0.075 | [1] 0.023 | barasertib 0.101 | [2] 0.004 | volasertib -0.009 | [3] 0.105 | [4] -0.088 | [5] 0.058 | saracatinib 0.044 | sotrastaurin 0.125 | alvocidib 0.005 | Tubastatin A 0.088 | [6] -0.054 | defactinib 0.078 | [7] 0.054 | encorafenib -0.011 | [8] -0.072 | alisertib -0.023 | [9] -0.071 | gefitinib 0.011

VPS16 (UniProt Q9H269)
inactive: vemurafenib 0.038 | [1] 0.009 | barasertib 0.007 | [2] 0.063 | volasertib -0.04 | [3] 0.028 | [4] -0.049 | [5] -0.015 | saracatinib -0.017 | sotrastaurin -0.002 | alvocidib 0.032 | Tubastatin A -0.082 | [6] 0.002 | defactinib -0.006 | [7] 0 | encorafenib 0.049 | [8] -0.069 | alisertib 0.031 | [9] -0.004 | gefitinib 0.013

YLPM1 (UniProt P49750)
inactive: vemurafenib 0.062 | [1] 0.005 | barasertib 0.032 | [2] 0.069 | volasertib -0.019 | [3] -0.018 | [4] 0.165 | [5] -0.085 | saracatinib 0.033 | sotrastaurin 0.012 | alvocidib 0.061 | Tubastatin A -0.041 | [6] 0.01 | defactinib 0.041 | [7] 0.131 | encorafenib 0.049 | [8] -0.09 | alisertib -0.033 | [9] 0 | gefitinib -0.086

YTHDC2 (UniProt Q9H6S0)
Sequence of UniProt Q9H6S0 (Q9H6S0 whole entry, looked up): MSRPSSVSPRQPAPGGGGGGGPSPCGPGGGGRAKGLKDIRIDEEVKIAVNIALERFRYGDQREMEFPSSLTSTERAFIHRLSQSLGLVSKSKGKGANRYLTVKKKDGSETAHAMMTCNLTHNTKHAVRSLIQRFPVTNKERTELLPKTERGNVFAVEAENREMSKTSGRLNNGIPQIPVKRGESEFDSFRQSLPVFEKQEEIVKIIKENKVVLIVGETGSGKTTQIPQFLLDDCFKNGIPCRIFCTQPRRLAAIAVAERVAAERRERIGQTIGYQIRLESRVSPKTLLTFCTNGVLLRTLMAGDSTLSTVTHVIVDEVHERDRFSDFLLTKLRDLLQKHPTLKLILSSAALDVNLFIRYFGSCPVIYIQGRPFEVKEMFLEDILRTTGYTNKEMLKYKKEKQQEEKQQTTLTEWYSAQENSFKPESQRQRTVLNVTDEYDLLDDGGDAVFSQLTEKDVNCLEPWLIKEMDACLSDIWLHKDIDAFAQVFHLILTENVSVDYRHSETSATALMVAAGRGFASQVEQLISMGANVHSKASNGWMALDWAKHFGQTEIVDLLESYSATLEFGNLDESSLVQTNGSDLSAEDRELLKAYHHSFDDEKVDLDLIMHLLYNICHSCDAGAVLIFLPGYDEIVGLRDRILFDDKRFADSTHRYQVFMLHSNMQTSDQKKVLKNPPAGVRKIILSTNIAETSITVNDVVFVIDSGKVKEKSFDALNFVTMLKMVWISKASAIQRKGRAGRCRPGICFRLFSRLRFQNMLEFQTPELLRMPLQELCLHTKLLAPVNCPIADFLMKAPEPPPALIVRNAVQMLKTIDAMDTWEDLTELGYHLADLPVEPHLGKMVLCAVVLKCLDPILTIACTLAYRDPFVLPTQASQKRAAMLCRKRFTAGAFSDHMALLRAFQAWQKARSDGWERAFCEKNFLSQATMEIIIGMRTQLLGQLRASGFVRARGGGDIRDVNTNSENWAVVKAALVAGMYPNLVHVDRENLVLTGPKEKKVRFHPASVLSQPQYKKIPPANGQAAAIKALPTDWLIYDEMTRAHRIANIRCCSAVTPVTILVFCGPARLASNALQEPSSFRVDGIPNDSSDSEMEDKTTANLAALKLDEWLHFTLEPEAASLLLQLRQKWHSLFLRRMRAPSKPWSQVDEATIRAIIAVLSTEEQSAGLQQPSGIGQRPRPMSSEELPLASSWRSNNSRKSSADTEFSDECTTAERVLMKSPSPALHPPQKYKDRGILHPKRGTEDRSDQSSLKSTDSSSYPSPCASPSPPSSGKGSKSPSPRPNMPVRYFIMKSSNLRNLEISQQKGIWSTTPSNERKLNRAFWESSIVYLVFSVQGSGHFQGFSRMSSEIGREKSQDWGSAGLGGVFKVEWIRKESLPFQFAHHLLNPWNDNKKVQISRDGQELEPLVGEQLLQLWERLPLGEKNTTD
inactive: vemurafenib 0.068 | [1] 0.022 | barasertib 0.07 | [2] -0.013 | volasertib -0.027 | [3] 0.025 | [4] 0.025 | [5] 0.005 | saracatinib 0.015 | sotrastaurin 0.022 | alvocidib 0.05 | Tubastatin A -0.084 | [6] 0.038 | defactinib 0.048 | [7] -0.008 | encorafenib 0.04 | [8] 0.05 | alisertib -0.026 | [9] -0.029 | gefitinib -0.004

VAMP2 (UniProt P63027)
Sequence of UniProt P63027 (P63027 whole entry, looked up): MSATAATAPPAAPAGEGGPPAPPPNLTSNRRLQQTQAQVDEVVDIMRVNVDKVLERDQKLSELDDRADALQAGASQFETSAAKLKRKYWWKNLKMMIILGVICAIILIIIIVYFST
inactive: vemurafenib 0.002 | [1] -0.027 | barasertib 0.012 | volasertib 0.009 | [3] 0.02 | [4] 0.057 | [5] 0.091 | saracatinib 0.033 | sotrastaurin -0.028 | alvocidib 0.019 | Tubastatin A 0.027 | [6] 0.035 | defactinib 0.112 | [7] -0.01 | encorafenib 0.05 | [8] -0.057 | alisertib 0.014 | [9] 0.001 | gefitinib 0.018
active: [2] -0.286

USP10 isoform 2 (UniProt Q14694)
inactive: vemurafenib 0.021 | [1] 0.013 | barasertib 0.002 | [2] -0.005 | volasertib -0.039 | [3] 0.013 | [4] -0.079 | [5] 0 | saracatinib 0.005 | sotrastaurin 0.008 | alvocidib 0.006 | Tubastatin A -0.118 | [6] 0.015 | defactinib 0.017 | [7] 0.021 | encorafenib 0.019 | [8] 0.04 | alisertib 0.012 | [9] -0.009 | gefitinib -0.018

VAC14 (UniProt Q08AM6)
inactive: vemurafenib -0.002 | [1] 0.008 | barasertib 0.021 | [2] -0.021 | volasertib -0.02 | [3] 0.013 | [4] -0.032 | [5] 0.007 | saracatinib 0.007 | sotrastaurin 0 | alvocidib 0 | Tubastatin A -0.036 | [6] 0.022 | defactinib 0.007 | [7] 0.005 | encorafenib 0.04 | [8] -0.051 | alisertib 0.008 | [9] 0.006 | gefitinib 0.003

USP9X (UniProt Q93008)
inactive: vemurafenib -0.013 | [1] 0.014 | barasertib 0.038 | [2] -0.065 | volasertib -0.053 | [3] 0.033 | [4] -0.042 | [5] -0.036 | saracatinib 0.03 | sotrastaurin 0.007 | alvocidib -0.009 | Tubastatin A -0.114 | [6] 0.016 | defactinib 0.026 | [7] -0.04 | encorafenib 0.007 | [8] 0.023 | alisertib 0.016 | [9] 0.013 | gefitinib 0.002

WRNIP1 (UniProt Q96S55)
Sequence of UniProt Q96S55 (Q96S55 whole entry, looked up): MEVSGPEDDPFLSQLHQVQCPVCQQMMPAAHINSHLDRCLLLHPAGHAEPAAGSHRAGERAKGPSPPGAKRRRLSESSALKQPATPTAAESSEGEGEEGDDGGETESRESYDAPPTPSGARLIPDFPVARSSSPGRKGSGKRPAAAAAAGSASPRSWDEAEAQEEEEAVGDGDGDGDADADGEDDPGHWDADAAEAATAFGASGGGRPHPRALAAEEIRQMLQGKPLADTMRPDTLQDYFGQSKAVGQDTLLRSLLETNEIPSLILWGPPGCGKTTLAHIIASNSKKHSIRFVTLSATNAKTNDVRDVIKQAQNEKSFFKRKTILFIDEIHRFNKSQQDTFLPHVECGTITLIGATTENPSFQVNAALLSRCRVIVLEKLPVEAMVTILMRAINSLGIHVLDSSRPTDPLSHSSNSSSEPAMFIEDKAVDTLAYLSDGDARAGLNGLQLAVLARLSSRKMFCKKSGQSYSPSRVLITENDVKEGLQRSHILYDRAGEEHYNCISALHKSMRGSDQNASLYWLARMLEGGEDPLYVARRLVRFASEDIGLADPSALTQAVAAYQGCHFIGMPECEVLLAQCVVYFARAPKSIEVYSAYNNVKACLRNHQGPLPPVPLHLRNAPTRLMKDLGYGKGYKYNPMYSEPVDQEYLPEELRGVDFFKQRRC
inactive: vemurafenib 0.036 | [1] 0.042 | barasertib 0.064 | [2] -0.114 | volasertib -0.128 | [3] 0.014 | [4] -0.026 | [5] 0.03 | saracatinib -0.006 | sotrastaurin 0.042 | alvocidib 0.005 | Tubastatin A -0.229 | [6] 0.01 | defactinib 0.01 | [7] -0.044 | encorafenib 0.024 | alisertib -0.022 | [9] -0.014 | gefitinib 0.033
active: [8] 0.222

WDR62 isoform 4 (UniProt O43379)
Sequence of UniProt O43379 (O43379 whole entry, looked up): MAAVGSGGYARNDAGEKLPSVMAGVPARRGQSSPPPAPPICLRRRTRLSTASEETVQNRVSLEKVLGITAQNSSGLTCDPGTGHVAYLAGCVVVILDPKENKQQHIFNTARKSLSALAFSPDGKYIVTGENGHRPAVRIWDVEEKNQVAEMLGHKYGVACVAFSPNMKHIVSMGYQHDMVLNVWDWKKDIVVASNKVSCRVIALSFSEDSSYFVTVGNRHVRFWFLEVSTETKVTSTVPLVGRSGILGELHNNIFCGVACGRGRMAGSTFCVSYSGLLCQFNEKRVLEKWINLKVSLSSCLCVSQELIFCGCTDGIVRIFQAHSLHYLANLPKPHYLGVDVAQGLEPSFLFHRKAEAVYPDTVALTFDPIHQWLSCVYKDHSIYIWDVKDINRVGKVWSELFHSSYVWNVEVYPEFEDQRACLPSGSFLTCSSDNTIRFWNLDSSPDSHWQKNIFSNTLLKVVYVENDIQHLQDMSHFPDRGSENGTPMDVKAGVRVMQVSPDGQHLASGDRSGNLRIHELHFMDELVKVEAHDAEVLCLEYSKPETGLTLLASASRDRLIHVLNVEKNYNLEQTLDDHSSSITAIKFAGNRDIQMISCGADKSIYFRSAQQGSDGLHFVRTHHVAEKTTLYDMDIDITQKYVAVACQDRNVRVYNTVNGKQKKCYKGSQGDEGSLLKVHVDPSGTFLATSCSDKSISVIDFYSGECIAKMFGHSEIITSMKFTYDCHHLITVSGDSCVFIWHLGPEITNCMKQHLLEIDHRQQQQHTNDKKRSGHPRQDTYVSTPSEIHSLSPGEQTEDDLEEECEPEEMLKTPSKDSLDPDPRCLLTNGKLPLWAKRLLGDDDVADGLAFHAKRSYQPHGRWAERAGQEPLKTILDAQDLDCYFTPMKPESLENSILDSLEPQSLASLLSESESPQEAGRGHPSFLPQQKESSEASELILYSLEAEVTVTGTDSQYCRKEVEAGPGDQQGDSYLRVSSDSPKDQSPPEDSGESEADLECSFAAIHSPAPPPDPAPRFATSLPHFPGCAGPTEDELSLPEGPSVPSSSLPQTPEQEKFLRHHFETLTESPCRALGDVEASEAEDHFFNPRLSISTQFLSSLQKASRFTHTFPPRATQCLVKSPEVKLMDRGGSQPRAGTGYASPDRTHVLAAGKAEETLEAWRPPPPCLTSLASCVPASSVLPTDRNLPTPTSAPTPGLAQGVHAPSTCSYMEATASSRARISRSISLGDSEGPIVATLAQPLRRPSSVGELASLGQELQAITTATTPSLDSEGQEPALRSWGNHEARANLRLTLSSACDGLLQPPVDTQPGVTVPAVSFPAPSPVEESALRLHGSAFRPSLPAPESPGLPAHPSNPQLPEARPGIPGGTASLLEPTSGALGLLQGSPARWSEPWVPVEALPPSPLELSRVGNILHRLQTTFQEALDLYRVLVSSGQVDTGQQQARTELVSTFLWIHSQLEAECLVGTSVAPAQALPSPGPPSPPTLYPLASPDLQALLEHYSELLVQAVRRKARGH
inactive: vemurafenib 0.004 | [1] 0.065 | barasertib 0.031 | [2] -0.063 | volasertib 0 | [3] 0.003 | [4] -0.009 | [5] -0.044 | saracatinib 0.04 | sotrastaurin 0.031 | alvocidib 0.018 | Tubastatin A -0.132 | [6] 0.012 | defactinib -0.007 | [7] 0.048 | encorafenib 0.054 | [8] -0.01 | alisertib 0.005 | [9] 0.052 | gefitinib 0.013

VAV3 isoform 4 (UniProt Q9UKW4)
inactive: vemurafenib 0.059 | [1] -0.004 | barasertib 0.049 | [2] -0.001 | volasertib -0.017 | [3] -0.291 | [4] -0.512 | [5] 0.177 | saracatinib -0.15 | sotrastaurin 0.001 | alvocidib -0.305 | Tubastatin A -0.202 | [6] 0.032 | defactinib -0.295 | [7] 0.053 | encorafenib 0 | [8] 0.049 | alisertib -0.004 | [9] 0.054 | gefitinib 0.036

WDR45 isoform 2 (UniProt Q9Y484)
Sequence of UniProt Q9Y484 (Q9Y484 whole entry, looked up): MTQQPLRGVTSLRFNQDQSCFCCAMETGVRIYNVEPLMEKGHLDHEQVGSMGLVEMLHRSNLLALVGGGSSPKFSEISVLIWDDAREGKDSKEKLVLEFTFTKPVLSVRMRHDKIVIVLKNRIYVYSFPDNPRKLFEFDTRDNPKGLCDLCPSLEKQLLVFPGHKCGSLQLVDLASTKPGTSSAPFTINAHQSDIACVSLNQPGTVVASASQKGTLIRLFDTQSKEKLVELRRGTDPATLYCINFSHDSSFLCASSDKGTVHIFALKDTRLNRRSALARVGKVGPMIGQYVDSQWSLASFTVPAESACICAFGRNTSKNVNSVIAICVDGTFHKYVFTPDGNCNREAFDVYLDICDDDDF
inactive: vemurafenib -0.028 | [1] 0.043 | barasertib 0.005 | [2] 0.052 | volasertib 0 | [3] 0.12 | [4] -0.19 | [5] 0.086 | saracatinib 0.01 | sotrastaurin 0.024 | alvocidib -0.065 | Tubastatin A -0.067 | [6] -0.001 | defactinib 0.013 | [7] -0.059 | encorafenib -0.042 | [8] -0.051 | alisertib 0.021 | [9] -0.008 | gefitinib 0.037
